# Reference: PubChem BioAssay AID434947 (Broad Institute, 2010)
# Screen size: about 2,200 compounds; about 15 (0.7%) were called active. The sample as a whole holds a higher share of actives than the screen did. Unmarked numbers belong to inactive results.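 The calls were made as follows: active = fitted half-maximal concentration for loss of luminescence signal no more than a set limit of log units above the top tested concentration; inconclusive = flat fit with 30 to 70% signal loss, or invalid fit; inactive = half-maximal concentration above that set limit.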
# Assay: inhibitors of ADP-Glo detection reagents, dose response, artefact control for GSK3beta inhibitor project, biochemical, luminescence, cell-free, homogeneous (AID 434947);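 also: kinase-free counter screen of ADP-Glo detection reagents for GSK3beta hits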
# Settings: 5 uM ADP
row,Compound,EC50
1,Cc1cc(C)c(C)c(S(=O)(=O)Nc2ccccc2C(=O)NCCCn2ccnc2)c1C,> 30 µM
2,O=C(Nc1cc(-c2ccccc2)[nH]n1)c1ccccc1,> 30 µM
3,COc1ccc(C(=O)c2ccsc2N)cc1,> 30 µM
4,Cc1ccc(S(=O)(=O)CC(=O)c2cc3cccc(C)c3oc2=O)cc1,> 30 µM
5,O=C1Nc2cc(C(=O)NCCCN3CCCC3)ccc2S/C1=C/c1ccccc1F,> 30 µM
6,Cc1csc(SCC(=O)Nc2ccc(Cl)cn2)n1,> 30 µM
7,CSc1nc(N)c2c3c(sc2n1)CN(C)CC3,> 30 µM
8,Cc1ccc(S(=O)(=O)/N=C2/NC(=O)/C(=C/c3ccccc3)S2)cc1,> 30 µM
9,CN1CCN(c2nc(-c3ccccc3)nc(-c3ccccc3)c2C#N)CC1,> 30 µM
10,O=C(CCSc1nnc(-c2ccncc2)o1)Nc1ccc(F)cc1,> 30 µM
11,O=C(c1cccs1)c1coc2ccc(O)c(CN(CCO)CCO)c12,> 30 µM
12,Nc1nc(NCCO)nc(NCC2CCCO2)c1[N+](=O)[O-] (stereo unspecified),> 30 µM
13,CCOC(=O)c1nnn(CC(=O)Nc2cccc(OC)c2)c1C(=O)OCC,> 30 µM
14,O=C(NCC(c1ccco1)N1CCc2ccccc21)c1c(F)cccc1F (stereo unspecified),> 30 µM
15,CCCC(=O)Nc1nn(CC(C)C)c2nc3cc(C)ccc3cc12,> 30 µM
16,CS(=O)(=O)N(CCc1ccccc1)CC(=O)N1CCN(c2ccccc2F)CC1,> 30 µM
17,CC(C)(C)C(=O)COC(=O)c1ccc(O)cc1,> 30 µM
18,NS(=O)(=O)c1ccc(CCNC(=O)CSc2nc3ccsc3c(=O)n2C2CC2)cc1,> 30 µM
19,Cc1ccc(S(=O)(=O)NNC(=O)c2cccc(O)c2)cc1,> 30 µM
20,Cc1ccnc(NC(=O)c2ccc([N+](=O)[O-])o2)c1,> 30 µM
21,CC(OC(=O)c1nsc(Cl)c1Cl)C(=O)NCc1ccco1 (stereo unspecified),> 30 µM
22,CCN(CC)Cc1c(O)ccc2occ(C(=O)c3ccc(OC)cc3)c12,> 30 µM
23,COCCn1c(SCC(=O)Nc2ccc(Cl)c(S(=O)(=O)N(C)C)c2)nc2ccccc21,> 30 µM
24,O=C(CS(=O)(=O)c1ccccc1)Nc1ncc([N+](=O)[O-])s1,> 30 µM
25,COC(=O)c1nnn(-c2nonc2N)c1CSc1ccc(Cl)cc1,> 30 µM
26,CN(CCO)c1cc(N2CCC3(CC2)OCCO3)c2nonc2c1[N+](=O)[O-],> 30 µM

row,Compound,EC50
1,Cc1cc(C(=O)OCCN2C(=O)c3ccccc3C2=O)c2ccccc2n1,> 30 µM
2,CCCn1c(SCC(=O)Nc2ccc(Cl)cn2)nnc1C1CC1,> 30 µM
3,Cc1ccc(C(=O)O/N=C(\N)c2ccccn2)c(Cl)c1,26.6 µM (active)
4,CSc1nc(C)cc(-n2ccc(=O)[nH]c2=O)n1,> 30 µM
5,CCSc1ccc2nnc(-c3cccs3)n2n1,> 30 µM
6,Cn1c(=O)c2[nH]c(CCCC(=O)O)nc2n(Cc2ccccc2)c1=S,> 30 µM
7,CCC(C)Nc1nc(N)c([N+](=O)[O-])c(NCc2ccccc2)n1 (stereo unspecified),> 30 µM
8,CCCCc1cc(=O)oc2cc(C)cc(OC(C)C(=O)O)c12 (stereo unspecified),> 30 µM
9,CN(Cc1c(C(=O)N/N=C/c2cccc(F)c2)nnn1-c1nonc1N)c1ccccc1,> 30 µM
10,CSc1nc(NCCCN(C)C)c2c3c(sc2n1)CN(C)CC3,> 30 µM
11,COCCN(CC(=O)NCc1ccc(F)cc1)C(=O)CCC(=O)Nc1ccccn1,> 30 µM
12,CC1(C)CC(=O)C=C(Nc2ccc(F)cc2)C1,> 30 µM
13,Cc1cc(NC(=O)/C=C/c2cccc(F)c2)n(-c2nc3ccccc3[nH]2)n1,> 30 µM
14,Cc1cnc(C(=O)OCC(=O)N2c3ccccc3CC2C)cn1 (stereo unspecified),> 30 µM
15,Cn1c(=S)n(CCC(=O)O)c2ccccc21,> 30 µM
16,COc1ccc(C(=O)O/N=C(/C)c2cccs2)cc1,16.2 µM (active)
17,N#Cc1c(-c2ccccc2)nc(SCC(=O)Nc2ccc(OC(F)(F)Cl)cc2)[nH]c1=O,> 30 µM
18,NC(=O)C1CCN(c2nc3c(S(=O)(=O)c4ccccc4)nnn3c3ccccc23)CC1,> 30 µM
19,COc1ccc2occ(C(=O)c3cccs3)c2c1,> 30 µM
20,CS(=O)(=O)N(Cc1ccccc1)c1ccc(C(=O)Nc2ccccc2Sc2ccccc2)cc1,> 30 µM
21,Cc1ccc(NC(=O)CSCc2ccc(F)cc2)cc1,> 30 µM
22,COc1ccc(-c2nn(-c3ccccc3)cc2/C=C(\C#N)S(=O)(=O)c2ccccc2)cc1OC,> 30 µM
23,O=C1CC(c2ccc(O)c(O)c2)Oc2cc(O)cc(O)c21 (stereo unspecified),> 30 µM
24,CCn1c(SCC(=O)Nc2ccc(Cl)cc2)nnc1C1CC1,> 30 µM
25,NC1=NC(=Nc2ccccc2)c2ccccc21,> 30 µM
